# Source: PubChem (National Center for Advancing Translational Sciences (NCATS))
# KB-3-1 cytotox: qHTS assay for MDR1-selective chemotherapeutics: Primary screen using the parental adenocarcinoma cell KB-3-1 | AID 1347075, 2019 | KB-3-1 viability, CellTiter-Glo ATP luminescence, 72 h | actives 1.4% (n = 400,000) | Potency, µM (titrated, usually from 46.1 µM), usual class: cytotoxic; also: % is scaled to controls: 0 for no effect and ±100 for the full control effect; nearly all actives have a fitted effect of over 60% in size
#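 Here the drug-naive KB-3-1 line serves as comparator for MDR sub-line selectivity; cells received compound titrations, 72 h at 37 °C, then CellTiter-Glo readout.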
# KB-V1 cytotox: qHTS assay for MDR1-selective chemotherapeutics: Primary screen using the drug-selected MDR subline cells KB-V1; actives 3.4% (n = 400,000); Potency, µM (highest dose often 46.1 µM), hits mostly cytotoxic; KB-V1 MDR cells viability, CellTiter-Glo, 72 h; also: % is scaled to controls: 0 for no effect and ±100 for the full control effect; nearly all actives have a fitted effect of over 60% in size
#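 qHTS viability screen in drug-selected KB-V1 MDR cells: 72 h compound treatment at 37 degrees C, ATP luminescence end point.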
# SW480 rerep: A quantitative high throughput screen for small molecules that induce DNA re-replication in SW480 colon adenocarcinoma cells. SW480 DNA re-replication, Hoechst DNA content imaging, 48 h. Potency, µM (titrated, usually from 46.1 µM), without a hit: at the top dose re-replication activation, hits mostly activators. actives 1.8% (n = 340,000); also: % of control where 0% means no effect; nearly all actives have a fitted effect of over 55% in size
#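 Compounds, transferred as 23 nL by pin tool, were incubated with cells for 48 hr; DNA content per nucleus was then quantified by Hoechst staining and fluorescence plate imaging.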
# PINK1 expr mod: A Quantitative High throughput Screen to Identify Chemical Modulators of PINK1 Expression | PINK1 immunofluorescence, high-content cytometry, 24 h | actives 0.2% (n = 410,000) | Potency, µM (titrated, usually from 76.6 µM), for inactives: at the highest dose activation (PINK1 increase), hits mostly activators; active = well fitted activation curve with a large enough effect; inconclusive = small, poorly fitted or top-dose-only effect; cell line not stated here; also: % of control where 0% means no effect; nearly all actives have a fitted effect of over 65% in size
#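 Fluorescence from anti-PINK1 antibody, together with nuclear and cell stains, was scanned on a laser-scanning cytometer. Before staining, stable-line cells were incubated 24 hours with compounds at 5 concentrations; primary antibody 12 h at 10 degrees C.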
# MCF10A rereplic: A quantitative high throughput screen for small molecules that induce DNA re-replication in MCF 10a normal breast cells. MCF 10A DNA re-replication, Hoechst nuclear intensity, 48 h. Potency, µM (highest dose often 46.1 µM), for inactives: at the highest dose activity, positive = re-replication, hits mostly activators. actives 2.9% (n = 350,000). AID 624296, 2012; also: % of control where 0% means no effect; nearly all actives have a fitted effect of over 50% in size
# Starred values were filed as active, the others as inactive; i = inactive; ? = inconclusive; . = no result shown; [ ] = another dose, or the depositor's remark. In the library only some 6.7% were active in any assay of this set; here they are far more common. Unless noted, calls follow the shape of the dose curve; as a rule, active = well fitted curve in the direction sought with a large enough effect; inconclusive = small, poorly fitted or top-dose-only effect, or another doubt; inactive = no such curve, though single readings can be large; an effect the other way counts as inactive or inconclusive. Potency is read from the fitted curve at half-maximal effect.
SMILES,KB-3-1 cytotox,KB-V1 cytotox,SW480 rerep,PINK1 expr mod,MCF10A rereplic
O=C(CCCSc1nc2ccccc2[nH]1)NCc1ccccc1Cl,i,16µM*,.,-1%,0%
O=C(CSc1nnc2sc3ccccc3n12)N1CCN(c2ccccc2)CC1,i,8.2µM*,-3%,1%[38.3 µM],1%
CCOC(=O)C1=CN(Cc2ccco2)S(=O)(=O)N(CC)C1c1ccc(C(F)(F)F)cc1 (configuration not stated),i,i,?,1%,0%
O=S(=O)(Cc1ccccc1)N1CCC(c2nc(-c3cccs3)no2)CC1,i,21µM*,-9%,11%[38.3 µM],2%
CN1CCC(Nc2ncc3ncnc(Nc4ccc(F)c(Cl)c4)c3n2)CC1,.,.,13µM*,.,3.3µM*
COc1ccccc1C#Cc1ccc2c(=O)c3ccccc3n(C)c2c1,i,i,-4%,-1%,21µM*
COC(=O)c1cc2oc3ccccc3c2n1Cc1nc(-c2cccc(C)c2)oc1C,i,i,.,0%,.
CC1CCCN(C(C(=O)NC2CCCCC2)c2cc3c(cc2[N+](=O)[O-])OCO3)C1 (configuration not stated),?,8.2µM*,-11%,11%,-13%
N=C1S/C(=C\c2cccc3ccccc23)C(=O)N1c1ccc(F)cc1,7.3µM*,7.3µM*,18µM*,-1%,?
COc1cc2nc(N(C)C)nc(NC3CCN(C)CC3)c2cc1OC,.,.,.,-1%,.
CCOc1ccc(S(=O)(=O)N/N=C2/CC(c3ccccc3)Oc3ccccc32)cc1 (configuration not stated),?,18µM*,9%,0%,8%
Cc1ccc(S(=O)(=O)Nc2c(C)cc([N+](=O)[O-])cc2C)cc1,i,i,-4%,4%,-3%
COc1ccc(NC(=O)COC(=O)c2c(C)noc2C)cc1Cl,?,i,.,-1%,.
COC(=O)CCCC[C@@H]1O[C@H](CCc2ccccc2)CC2=C1C(=O)OC(C)(C)O2,i,i,.,1%,.
CCN1C(=O)C(CC(=O)Nc2ccccc2Cl)N(NC(=O)c2cccc(F)c2)C1=S (configuration not stated),.,.,?,3%,?
COc1ccc(-c2noc(CSc3nnc(C)n3-c3ccc(OC)cc3)n2)cc1,i,i,.,1%,.
Cc1cc(C)cc(NC(=O)N2CCC(c3nc4ccccc4o3)CC2)c1,i,i,1%,-2%[38.3 µM],19%
COc1ccc(NC(=O)C2Cc3c(-c4cccc(C(C)=O)c4)ccnc3O2)cc1 (configuration not stated),4.1µM*,?,.,3%,.
COc1ccc(C2=NN(CN3C(=O)C(=O)c4ccccc43)C(c3ccc(OC)cc3)C2)cc1 (configuration not stated),i,i,5.8µM*,2%,2%
O=C(NC(=S)NNC(=O)c1ccccc1O)c1ccc(F)cc1,?,i,?,-1%,14%
CC(C)(C)c1ccc(C(=O)Nc2ccc(-c3nc4cc(Cl)ccc4o3)cc2)cc1,i,i,.,3%,.
CCc1ccc2[nH]c(=O)c(C3C(C#N)=C(N)Oc4c3ccc3cccnc43)cc2c1 (configuration not stated),?,2.3µM*,?,2%,?
CNC(=S)N(Cc1ccco1)Cc1cc2cc(OC)ccc2[nH]c1=O,i,?,-4%,1%,-8%
COc1ccc(Cl)cc1NC(=S)NCCN1CCOCC1,i,i,?,5%,0.46µM*
COc1ccc(S(=O)(=O)NCC(=O)N(CC(=O)NCC2CCCO2)Cc2ccc(F)cc2)cc1 (configuration not stated),i,i,-2%,-2%,14%
SMILES,KB-3-1 cytotox,KB-V1 cytotox,SW480 rerep,PINK1 expr mod,MCF10A rereplic
O=C(Cn1nc(-c2nn(CC(=O)c3ccccc3)c3[n+]2CCCCC3)[n+]2c1CCCCC2)c1ccccc1,i,?,-33%,2%,7%
O=C(Nc1ccncc1)c1ccc(Cl)c(S(=O)(=O)N2CCc3ccccc32)c1,?,?,-340%,4%,?
COc1ccccc1-n1ccnc(SCC(=O)NCc2ccccc2Cl)c1=O,i,21µM*,2%,-1%,5%
O=C(NC(NNc1ccc([N+](=O)[O-])cc1)(C(F)(F)F)C(F)(F)F)c1ccc(Cl)cc1,i,i,4%,?,15µM*
CCCS(=O)(=O)NCc1c(C)ncc2c1CCN(C(=O)c1cccc(Cl)c1F)C2,.,.,.,0%,.
Cc1cccc(C(=O)NCCc2nc3ccccc3n2Cc2ccc(Cl)cc2)c1,?,10µM*,.,23%,.
COc1cccc(-c2cc3nc(-c4ccccc4)cc(=O)n3[nH]2)c1,5.8µM*,4.6µM*,22%,5%,?
COC(=O)c1ccc(CSc2ccc3nnc(-c4ccc(OC)c(OC)c4)n3n2)o1,i,7.3µM*,-18%,1%,-1%
CC(=O)N1N=C(c2ccccc2)CC1c1cn(C)c2ccccc12 (configuration not stated),i,23µM*,20%,3%,17%
COc1cc(C(=O)N2CCCc3ccccc32)cc(OC)c1OC,?,?,?,4%,10µM*
CC1CCN(C(=O)Cn2c(=O)n(CCCCCC(=O)NCc3ccccc3Cl)c(=O)c3sccc32)CC1,.,.,.,1%,.
CCCCc1c(-c2ccccc2Br)ncn1CCc1ccccc1OC,?,15µM*,.,?,.
c1csc(-c2nc3c4ccccc4c4ccccc4c3[nH]2)c1,?,?,2%,7%,?
Cc1c(C(=O)NCC(C)C)sc2ncnc(NCC3CCCO3)c12 (configuration not stated),.,.,.,0%,.
Cc1ccc(/C(N)=N/OC(=O)C23CC4CC(CC(C4)C2)C3)cc1,?,?,1%,-1%,18µM*
CCCCCCCCC(=O)N/N=C/c1ccccn1,i,i,-8%,.,4%
COc1cccc(-c2cnc3c(NC=O)cc(-c4cc(C)c(O)c(C)c4)cn23)c1,6.5µM*,?,.,8%,.
CC(=O)Nc1cccc(-c2ccnc3c2CC(C)(C(=O)NCc2cccc(Cl)c2)O3)c1 (configuration not stated),15µM*,?,.,5%,.
